Screening results (PubChem BioAssay)
Rows were chosen to be rich in hits. Some 7.8% of all compounds tested hit in one or more screens of this group.
MARV entry inh: qHTS for inhibitors of binding or entry into cells for Marburg Virus | Potency, µM (series often up to 37.8 µM), hits mostly inhibitors | 300,000 compounds, 1.8% hits | Marburg virus pseudotyped entry inhibition, cell reporter; calls by dose curve; tested in HEK293 cells
VACV Venus inh: qHTS for Stage-Specific Inhibitors of Vaccinia Orthopoxvirus: Venus Reporter Primary qHTS; Vaccinia virus Venus reporter expression, fluorescence; 330,000 compounds, 0.46% hits; AID 720580, 2013; Potency, µM (series often up to 36.5 µM), actives largely listed as inhibitors; calls by dose curve; tested in A549 cells; also: nearly all actives have a fitted effect of over 30% in size
VACV mCherry inh: qHTS for Stage-Specific Inhibitors of Vaccinia Orthopoxvirus: mCherry Reporter Primary qHTS | 310,000 compounds, 0.63% hits | Vaccinia virus mCherry reporter infection, fluorescence | Potency, µM (highest dose often 36.5 µM), most hits filed as inhibitors | AID 720579, 2013; calls by dose curve; tested in A549 cells; also: nearly all actives have a fitted effect of over 35% in size
HCV inh: qHTS Assay for Inhibitors of Hepatitis C Virus (HCV). 340,000 compounds, 3.4% hits. Potency, µM (top dose mostly 41.8 µM), hits mostly inhibitors. Huh7.5.1 HCVcc-Cre infection, luciferase reporter, 44 h; active = well fitted inhibition curve with a large enough effect; inconclusive = small, poorly fitted or top-dose-only effect, or another doubt; inactive = no such curve, though single readings can be large or run the other way
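Luciferase read-out (15 sec integration) after a 15 min room-temperature substrate step quantifies HCVcc-Cre infection. Cells, 1,000 per well, had compound added 4 h post-plating, then virus at ~0.5 moi, and were cultured 44 h.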
Lassa entry inh: qHTS for Inhibitors of binding or entry into cells for Lassa Virus. Lassa virus pseudotype entry inhibition, cell reporter. Potency, µM (titrated, usually from 37.9 µM), most hits filed as inhibitors. 300,000 compounds, 1.2% hits. AID 540256, 2011; calls by dose curve; tested in HEK293 cells; also: nearly all actives have a fitted effect of over 50% in size
HCMV antiviral: qHTS Assay for inhibitors of the human cytomegalovirus (HCMV). HFF cells, HCMV-luciferase reporter, 72 h; stronger effect = lower value. activity change, negative = inhibition, % at 57.5 µM. 410,000 compounds, 4.5% hits; in the data active = activity change below about -60%; inconclusive = no clear call, values can overlap the other calls; inactive = above about -39%
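Inhibition of viral replication was scored as loss of reporter luminescence in HFFs infected with HCMV-luciferase (MOI 1 PFU/cell) for 72 h; compounds tested at 2 doses, normalized to buffer and Salinomycin controls.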
Numbers stand for hits; [ ] = remark or other dose.

Results for CCOC(=O)N1CCN(S(=O)(=O)c2ccc(C(=O)NNc3nc4c(C)cccc4s3)cc2)CC1 ?
MARV entry inh: inconclusive; VACV Venus inh: inactive; VACV mCherry inh: inactive; HCV inh: inconclusive; Lassa entry inh: inconclusive; HCMV antiviral: -102.8

Results for O=C(Nc1ccccc1)c1cc2ccccc2o1 ?
MARV entry inh: inconclusive; VACV Venus inh: inactive; VACV mCherry inh: inactive; HCV inh: inactive; Lassa entry inh: 10µM; HCMV antiviral: inactive

How did COc1ccc2cc3cc(C(=O)Nc4ccc5c(c4)OCCO5)oc3nc2c1 do in these assays?
MARV entry inh: inconclusive; VACV Venus inh: inactive; VACV mCherry inh: inactive; HCV inh: 11.2µM; Lassa entry inh: inconclusive; HCMV antiviral: inactive

What do the screens show for `CN1CCC[C@@H]1CCNC(=O)c1c(-c2ccc3c(c2)OCO3)noc1-c1ccsc1`?
VACV Venus inh: inconclusive; VACV mCherry inh: inactive; HCV inh: inactive; HCMV antiviral: -75

How did Nc1nc(-c2ccc(Cl)cc2)c(N=Nc2ccc(S(=O)(=O)N3CCOCC3)cc2)s1 do in these assays?
MARV entry inh: inconclusive; VACV Venus inh: inactive; VACV mCherry inh: inactive; HCV inh: 11.2µM; Lassa entry inh: inactive; HCMV antiviral: inactive

Results for O=C(O)C1CC=CCC1C(=O)Nc1ccc(S(=O)(=O)N2CCCc3ccccc32)cc1 (centres undefined) ?
MARV entry inh: 2.1µM; HCV inh: inactive; Lassa entry inh: 3.3µM; HCMV antiviral: -76

What do the screens show for `CCN(C[C@H]1N[C@@](Cc2ccccc2)(C(=O)OC)[C@H]2C(=O)N(C)C(=O)[C@@H]12)S(=O)(=O)c1ccc(-c2ccccc2)cc1`?
VACV Venus inh: inactive; VACV mCherry inh: inactive; HCV inh: 18µM; HCMV antiviral: inactive

What do the screens show for `CC(=O)Nc1cccc(C#Cc2cncnc2Nc2ccc(OCc3cccc(F)c3)c(Cl)c2)c1`?
Lassa entry inh: 16µM

How did CCC1COCCS(=O)(=O)N1Cc1ccc(Cl)cc1 (centres undefined) do in these assays?
VACV Venus inh: inactive; VACV mCherry inh: inactive; HCV inh: inactive; HCMV antiviral: inactive

How did Cc1ccnc(NC(=O)CS(=O)(=O)Cc2ccccc2)c1 do in these assays?
MARV entry inh: inactive; VACV Venus inh: inactive; VACV mCherry inh: inactive; HCV inh: inactive; Lassa entry inh: inactive; HCMV antiviral: -99.3

What do the screens show for `Cc1cc(-c2sccc2Br)nc(-n2cccc2)n1`?
MARV entry inh: inactive; VACV Venus inh: inactive; VACV mCherry inh: inactive; HCV inh: 12.6µM; Lassa entry inh: inactive; HCMV antiviral: inactive

Results for Cn1c(=O)c2c(nc(N3CCOCC3)n2Cc2cccc(Br)c2)n(C)c1=O ?
MARV entry inh: inactive; VACV Venus inh: inactive; VACV mCherry inh: inactive; Lassa entry inh: inactive; HCMV antiviral: inactive

How did CCCCOc1ccc(C2c3c(oc4ccc(C)cc4c3=O)C(=O)N2CCCN(C)C)cc1OCC (centres undefined) do in these assays?
MARV entry inh: inactive; VACV Venus inh: inactive; VACV mCherry inh: inactive; Lassa entry inh: inactive; HCMV antiviral: inactive

Results for CCc1cccc2c1Sc1ccccc1CC2N1CCNCC1 (centres undefined) ?
HCV inh: inconclusive; HCMV antiviral: -97.9

Results for O=c1oc2ccccc2n1Cc1cccc(F)c1 ?
HCV inh: inactive; HCMV antiviral: inconclusive

Results for O=C(NCc1cccc(Cl)c1)c1cc(COc2ccc3ncccc3c2)on1 ?
MARV entry inh: inconclusive; VACV Venus inh: inactive; VACV mCherry inh: inconclusive; HCV inh: 6.31µM; Lassa entry inh: inconclusive; HCMV antiviral: inconclusive

How did Cc1ccc(NC(=O)c2oc3ccccc3c2NC(=O)C2CCCO2)cc1C (centres undefined) do in these assays?
MARV entry inh: inconclusive; VACV Venus inh: inactive; VACV mCherry inh: inactive; HCV inh: inconclusive; Lassa entry inh: inconclusive; HCMV antiviral: -81.7

How did CCOCCN1CCN(c2c(C)c(C)nc3cc(-c4cc(OC)cc(OC)c4)nn23)CC1 do in these assays?
MARV entry inh: inactive; VACV Venus inh: inactive; VACV mCherry inh: inconclusive; HCV inh: inconclusive; Lassa entry inh: inactive; HCMV antiviral: -84

How did O=C(c1ccc(Cl)c([N+](=O)[O-])c1)N(Cc1ccc(Cl)cc1)C1CCS(=O)(=O)C1 (centres undefined) do in these assays?
MARV entry inh: inconclusive; VACV Venus inh: inactive; VACV mCherry inh: inactive; HCV inh: inconclusive; Lassa entry inh: inactive; HCMV antiviral: -60

Results for CN1CCC[C@H]1CCNC(=O)c1c(-c2ccsc2)sc2ccccc12 ?
VACV Venus inh: inactive; VACV mCherry inh: inactive; HCV inh: inconclusive; HCMV antiviral: inactive

What do the screens show for `COC(=O)Oc1ccc(/C=C/C(=O)OC(C)C)cc1OC(=O)OC`?
MARV entry inh: inconclusive; VACV Venus inh: inactive; VACV mCherry inh: inconclusive; HCV inh: inconclusive; Lassa entry inh: inactive; HCMV antiviral: inactive

Results for CC(C)c1ccc(Nc2cc(C(=O)NC3CCCCC3)c3ccccc3n2)cc1 ?
MARV entry inh: inactive; VACV Venus inh: inactive[7.34 µM]; VACV mCherry inh: inactive[7.34 µM]; Lassa entry inh: inactive; HCMV antiviral: inactive

How did O=C(Nc1ccccc1Sc1ccccc1)c1cnn2c1NC(=C1CC1)C=C2C(F)F do in these assays?
VACV Venus inh: inactive; VACV mCherry inh: inactive

How did CC(C)(C)c1ccc(C2=NC(C)(C)N(CC(=O)Nc3ccc(F)c(F)c3)C2=O)cc1 do in these assays?
MARV entry inh: inactive; VACV Venus inh: inactive; VACV mCherry inh: inactive; Lassa entry inh: inactive; HCMV antiviral: inactive

How did Cc1ccc(NC(=O)c2cnn3c2NC(=C2CC2)C=C3C(F)F)cc1 do in these assays?
VACV Venus inh: inactive; VACV mCherry inh: inactive

How did O=C(O)c1ccc(NC(=O)c2ccccc2NC(=O)c2ccccc2Br)cc1 do in these assays?
MARV entry inh: inactive; VACV Venus inh: inactive; VACV mCherry inh: inactive; HCV inh: inactive; Lassa entry inh: inactive; HCMV antiviral: inactive

What do the screens show for `CC(C)N1CC=C(c2c[nH]c3ccccc23)CC1`?
MARV entry inh: inactive; VACV Venus inh: inconclusive; HCV inh: inconclusive; Lassa entry inh: inconclusive; HCMV antiviral: -67

Results for O=C(Nc1c(C(=O)c2ccc(Cl)cc2)oc2ccccc12)c1cc(=O)c2ccccc2o1 ?
MARV entry inh: inconclusive; VACV Venus inh: inactive; VACV mCherry inh: inactive; Lassa entry inh: inactive; HCMV antiviral: inactive

Results for O=C(Cn1c(=O)c2cc(Cl)ccc2n2nncc12)Nc1ccccc1 ?
MARV entry inh: inactive; VACV Venus inh: inactive; VACV mCherry inh: inactive; Lassa entry inh: inactive; HCMV antiviral: inactive

What do the screens show for `CCOc1ccc(NC(=O)c2sc3nc4c(cc3c2N)CN(Cc2ccccc2)CC4)cc1`?
MARV entry inh: inactive; VACV Venus inh: inactive; VACV mCherry inh: inactive; Lassa entry inh: inactive; HCMV antiviral: inactive

Results for Cc1cccc(S(=O)(=O)c2c(N)n(/N=C/c3cccnc3)c3nc4ccccc4nc23)c1 ?
MARV entry inh: inconclusive; VACV Venus inh: inactive; VACV mCherry inh: inactive; HCV inh: inconclusive; Lassa entry inh: inactive; HCMV antiviral: inconclusive

What do the screens show for `NCCCNc1nc(N)c([N+](=O)[O-])c(NC2CCCCC2)n1`?
VACV Venus inh: 3.2µM; VACV mCherry inh: inconclusive; HCV inh: 13µM; HCMV antiviral: -97
